Measurements from PubChem BioAssay AID602410 (Johns Hopkins Ion Channel Center, 2012).
About 2,800 (0.82%) of roughly 340,000 compounds were called active.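 How the source made its calls: active means B-score under library mean minus 4 SD, starting fluorescence ratio at most library mean plus 5 SD; inactive means the rest.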 The entries come from a sample that favours actives as a whole.

Each molecule was assayed against Potassium channel subfamily K member 3 (Homo sapiens) (UniProt O14649) (assay: human KCNK3 channel inhibitors, primary screen, CHO cells, FluxOR thallium flux, B-score (AID 602410;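 on B-score: more negative B-score means stronger inhibition of thallium flux through KCNK3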)). Conditions: FluxOR fluorescence, at 10 µM; hits give low values.
Potassium channel subfamily K member 3 (Homo sapiens), sequence (O14649 whole entry, looked up): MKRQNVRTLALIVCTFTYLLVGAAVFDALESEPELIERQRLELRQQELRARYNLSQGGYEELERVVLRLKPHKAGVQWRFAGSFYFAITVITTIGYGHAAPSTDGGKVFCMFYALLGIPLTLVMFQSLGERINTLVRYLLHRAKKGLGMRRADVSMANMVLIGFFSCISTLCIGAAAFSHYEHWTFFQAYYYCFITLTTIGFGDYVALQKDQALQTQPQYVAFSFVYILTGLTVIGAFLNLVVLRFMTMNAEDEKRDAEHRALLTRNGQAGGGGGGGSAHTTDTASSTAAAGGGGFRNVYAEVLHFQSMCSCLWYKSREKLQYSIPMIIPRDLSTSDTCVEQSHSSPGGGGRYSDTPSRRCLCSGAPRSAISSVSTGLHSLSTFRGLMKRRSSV

| SMILES | B-score |
| --- | --- |
| COc1cc(C(=O)NCC(=O)N2CC=C(c3ccccc3)CC2)cc(OC)c1OC | inactive |
| Cc1cc(O)c(NC(=O)c2ccc(C)c([N+](=O)[O-])c2)cc1C | inactive |
| CC(NC(=S)Nc1ccccc1)C(c1cccs1)N1CCOCC1 (stereo unspecified) | inactive |
| CCc1ccc(N2CC(C(=O)N3CCCCCC3)CC2=O)cc1 (stereo unspecified) | inactive |
| O=C(CCl)Nc1ccc(Sc2ccc(NC(=O)CCl)cc2)cc1 | inactive |
| O=C(NCCCN1CCOCC1)c1cc2c(s1)CCC2 | inactive |
| CS(=O)(=O)c1ccc(-c2nnn(CC(=O)Nc3ccc4c(c3)OCCO4)n2)cc1 | inactive |
| COCC(=O)Nc1cc(C(=O)OC)cc(C(=O)OC)c1 | inactive |
| CN(c1ccccc1)S(=O)(=O)c1cccc(NC(=O)Cc2ccc(Cl)cc2)c1 | -10.7 (active) |
| c1ccc(CN=C2Nc3ccccc3CS2)nc1 | inactive |
| Cc1cc(F)ccc1S(=O)(=O)Nc1ccc(C(=O)N(C)Cc2ccco2)cc1 | inactive |
| CC(C)N(Cc1nc(-c2ccc3c(c2)OCO3)no1)CC1CCC(=O)N1 (stereo unspecified) | inactive |
| CC(C)(CCl)C(=O)Nc1ccc(Sc2ccc(F)cc2)cc1 | -12 (active) |
| COc1ccccc1C(=O)Nc1ccccc1C(=O)Nc1ccccc1 | inactive |
| CC1CC(C)CN(C(=O)CSc2ccsc2[N+](=O)[O-])C1 (stereo unspecified) | inactive |
| CCCCn1c(N)c(N(CCOC)C(=O)c2cccc(S(=O)(=O)N3CCCCC3)c2)c(=O)[nH]c1=O | inactive |
| CC(=O)N1c2ccc(S(=O)(=O)N3CCC(C(=O)N4CCN(c5ccccc5)CC4)CC3)cc2CC1C (stereo unspecified) | inactive |
| C/C(=N\Nc1ccc([N+](=O)[O-])cc1)c1ccc(-n2nncc2C(C)(C)C)cc1 | inactive |
| CCCNC(=O)c1ccc(N2CCC3(CC2)CC(c2cccc(Br)c2)=NO3)c(NC(=O)c2ccco2)c1 | inactive |
| COc1ccc(CN2CCN(C(=O)c3cc(C4CC4)nn3-c3ccccc3)CC2)cc1F | inactive |
| CCCN=C1NC(=O)C(CC(=O)NCCc2ccc(OC)c(OC)c2)S1 (stereo unspecified) | inactive |
| Cc1c(C(=O)N2CCCc3ccccc32)sc2nc(-c3ccccc3)cn12 | -9.27 (active) |
| Oc1ccc(/C=N/Nc2nc(-c3ccccc3F)nc3ccccc23)c(O)c1 | -11 (active) |
| COc1cc(C(=O)CCc2ccc3c(c2)OCO3)cc(OC)c1OC | inactive |
| O=C(CC1NCCNC1=O)Nc1ccc(Oc2ccccc2)cc1 (stereo unspecified) | inactive |
| O=C(Nc1ccccc1C(=O)N1CCCCC1)c1ccco1 | inactive |

| SMILES | B-score |
| --- | --- |
| Cc1nc(N2CCOCC2)c2c(C)c(C(=O)Nc3ccc(C(F)(F)F)cc3)sc2n1 | -8.85 (active) |
| COC(=O)C(C)Sc1ccc2nnc(-c3cccc(F)c3)n2n1 (stereo unspecified) | inactive |
| Cc1cc([N+](=O)[O-])ccc1NC1CCCC1 | inactive |
| O=[N+]([O-])c1cccc(C=NN=Cc2ccccc2O)c1 | inactive |
| COC(=O)c1cc(C)sc1NC(=O)CC1Nc2ccccc2NC1=O (stereo unspecified) | inactive |
| O=C(Cc1ccc(S(=O)(=O)N2CCOCC2)s1)NCCOc1ccccc1F | inactive |
| CC(O)c1nc2ccccc2n1Cc1ccc([N+](=O)[O-])cc1 (stereo unspecified) | inactive |
| COc1ccccc1C(c1nnnn1C(C)(C)C)N1CCN(Cc2ccccc2)CC1 (stereo unspecified) | -8.94 (active) |
| CCN(C[C@H]1N[C@@](CC)(C(=O)OC)[C@H]2C(=O)N(Cc3ccccc3)C(=O)[C@@H]12)S(=O)(=O)c1ccccc1 | inactive |
| COc1cccc(C(=O)Nc2cc3c(cc2Br)OCCCO3)c1 | inactive |
| CCCCCc1nnc(NC(=O)c2ccc(=O)n(C)n2)s1 | inactive |
| Cc1ccc(C(=O)N/C(=C\c2cn(S(=O)(=O)N(C)C)c3ccccc23)C(=O)N2CCCC2)cc1 | inactive |
| COc1cc(NC(=O)c2cccs2)ccc1NC(=O)c1ccccc1Cl | inactive |
| C[C@H](O)[C@@H]1C(=O)N2CCc3ccc(N4CCOCC4)cc3[C@@H]2C[C@@H]1N(C)C(=O)C(C)(C)C | inactive |
| CC1CCc2sc(C(=O)NCC(c3ccco3)N3CCCCC3)cc2C1 (stereo unspecified) | inactive |
| FC(F)(F)c1cc(-c2ccco2)nc(NCc2ccc(Cl)cc2)n1 | -8.85 (active) |
| CCN(CC(=O)Nc1cc(Cl)ccc1C)C(=O)Cn1c(=O)cnc2ccccc21 | inactive |
| Cc1ccnc(N2C(=O)c3ccccc3C2Nc2ccc3c(c2)OCCO3)c1 (stereo unspecified) | inactive |
| Cc1cc(C)c(NC(=O)C[N+](C)(C)CC(O)COc2cccc3ccccc23)c(C)c1 (stereo unspecified) | inactive |
| COCCCNCCOCCOc1ccc(Cl)cc1Br | inactive |
| O=C(CSc1ccccc1)Nc1cc(Cl)ccc1Oc1ccccc1 | inactive |
| CCC1CCCCN1C(=S)Nc1ccc(C(C)=O)cc1 (stereo unspecified) | inactive |
| Cn1c(SCC(=O)N2CCCC2)nnc1-c1cccs1 | inactive |
| CCOc1ccc(Br)cc1S(=O)(=O)Nc1ccc(C(=O)OC(C)C(=O)N(C)c2ccccc2)cc1 (stereo unspecified) | inactive |
| COc1ccc(CC(NC(C)=O)C(=O)N2CCN(C(=O)Nc3cccc(Cl)c3)CC2)cc1OC (stereo unspecified) | inactive |
| Cc1c(NC(=O)CCC2CCCCC2)cc(C(=O)N2CCOCC2)cc1[N+](=O)[O-] | inactive |

| SMILES | B-score |
| --- | --- |
| O=S(=O)(Nc1ccc(O)c2ccccc12)c1ccc(OC(F)(F)F)cc1 | inactive |
| CC(=O)N(C1=C(Cl)C(=O)c2ccccc2C1=O)c1ccc(C(=O)O)cc1 | -11 (active) |
| Cc1occc(=O)c1OCc1ccc(F)cc1 | inactive |
| O=S(=O)(NC1CCCCC1N1CCN(c2ccccc2F)CC1)c1ccccc1 (stereo unspecified) | -9.12 (active) |
| CCc1cc(-c2n[nH]c(=S)n2CC(C)C)cs1 | inactive |
| Cc1cc(C(=O)NCCc2ccc(Cl)cc2)n(-c2ccccc2)n1 | inactive |
| COc1cccc(/C=N/Nc2ccc(S(=O)(=O)Nc3ccccc3C(=O)O)cc2[N+](=O)[O-])c1O | inactive |
| CC(=O)Nc1ccc(NC(=O)COC(=O)c2ccccc2C(=O)c2ccccc2)cc1 | inactive |
| O=C(NCCc1c[nH]c2ccccc12)c1cccc(Br)c1 | -11.8 (active) |
| [O-][n+]1ccc(OCc2ccccc2)cc1 | -9.05 (active) |
| O=C(CS(=O)(=O)Cc1ccccc1)Nc1cccnc1 | inactive |
| Cc1ccc(NC(=O)CCCNC(=O)c2ccc(Cl)cc2)cc1S(=O)(=O)N1CCOCC1 | inactive |
| Cc1cc(OCCCN2CCN(Cc3ccccc3)CC2)ccc1[N+](=O)[O-] | inactive |
| CCCNC(=O)CSc1nc(Cc2ccccc2)nc2ccccc12 | inactive |
| CCc1cc(C(c2ccccc2OC)N2CCOCC2)c(NC(=O)c2ccccc2)s1 (stereo unspecified) | -8.97 (active) |
| CCOc1ccc(C2c3[nH]c4ccccc4c3CCN2Cc2cccn2-c2ncccn2)cc1 (stereo unspecified) | -8.75 (active) |
| O=C(c1c(F)cccc1Cl)N1CCN(S(=O)(=O)c2ccc3c(c2)OCCCO3)CC1 | inactive |
| Cc1cccc(C2c3c(n(C)c(=O)n(C)c3=O)N=C3c4ccccc4C(=O)C32)c1 (stereo unspecified) | inactive |
| N#C/C(=C\C1=C(N2CCOCC2)C(=C\c2ccccc2)/CC1)C(=O)Nc1ccccc1F | inactive |
| COc1cc(C(=O)Nc2oc(-c3ccccc3)c(-c3ccccc3)c2C#N)cc(OC)c1OC | -10.4 (active) |
| Cc1ccc(C(C)C)cc1OCC(=O)Nc1ccccc1N1CCCC1 | inactive |
| CCNC(=O)CC1C(=O)N(c2ccc(OC)cc2)C(=O)N1CCOC (stereo unspecified) | inactive |
| CCCC(=O)Nc1cccc(NC(=S)NC(=O)C(C)Oc2ccc(Cl)cc2Cl)c1 (stereo unspecified) | inactive |
| CC(C)CCNC(=O)CN(C(=O)Cn1nnc(-c2ccc(F)cc2)n1)C1CCCC1 | inactive |
| COc1ccc2c(c1)c(=Cc1ccc(N(C)C)cc1)c1cc(-c3ccccc3)[n+](C)n12 | -15.6 (active) |
| COc1ccccc1-c1c(C#N)c(N)nc2c1CCC2 | inactive |

| SMILES | B-score |
| --- | --- |
| COc1ccccc1CNC(=O)COc1ccc(C)nc1[N+](=O)[O-] | inactive |
| O=C(NC(=S)N1CCN(Cc2ccccc2)CC1)c1ccccc1 | inactive |
| CN(CC(=O)NCCc1ccc(S(N)(=O)=O)cc1)CC(=O)Nc1ccc(F)c(F)c1F | inactive |
| Cc1ccc(C)c(C(=O)COC(=O)Cn2[nH]c(=O)c3ccccc3c2=O)c1 | -9.1 (active) |
| CCOC(=O)c1cc(=O)c2ccc(OCc3ccccc3)cc2o1 | inactive |
| Cc1cc(C=O)c(C)n1-c1ccc(NC2CCCCC2)c([N+](=O)[O-])c1 | -13.4 (active) |
| C#CCOCCOCCOCCNc1nc(N2CCN(C(=O)C(Cc3ccc(O)cc3)n3cc(C(N)CC(C)C)nn3)CC2)nc(N2CCN(C(=O)C(Cc3ccc(O)cc3)n3cc(C(N)C(C)CC)nn3)CC2)n1 (stereo unspecified) | inactive |
| CCOc1ccccc1NC(=O)c1cc(S(=O)(=O)N2CCC3(CC2)OCCO3)ccc1F | inactive |
| O=C(CC1NCCc2ccccc21)Nc1cccc(Cl)c1 (stereo unspecified) | -8.87 (active) |
| CN(Cc1ccccc1)C(=O)c1ccc(COc2ccccc2)cc1 | inactive |
| CC1CN(CCOc2ccccc2[N+](=O)[O-])CC(C)O1 (stereo unspecified) | inactive |
| COc1ccc(-c2cc(C(=O)N(C)CC(=O)Nc3ccccc3Cl)c3ccccc3n2)cc1OC | inactive |
| COc1ccccc1NC(=O)Nc1nc(CC(=O)Nc2ccccc2F)cs1 | inactive |
| Cc1cc(OCCCCOc2ccc(C#N)cc2)ccc1[N+](=O)[O-] | -9.68 (active) |
| CCn1nnnc1SCC(=O)c1ccc(C)cc1C | inactive |
| Cc1nc2ccccc2c(=O)n1NC(=O)c1ccc(Cl)c([N+](=O)[O-])c1 | inactive |
| COc1ccc(N2CCN(C(=O)CNC(=O)c3ccc(Br)o3)CC2)cc1 | inactive |
| C=CCN1CN(S(=O)(=O)c2ccc(OC)cc2)c2nc3ccccc3nc21 | inactive |
| COc1ccc(Cl)cc1NC(=O)NCC1CCN(Cc2ccccc2F)CC1 | inactive |
| O=C(NCCc1c[nH]c2ccccc12)c1cc2ccccc2oc1=O | inactive |
| O=C(CNCCC1=CCCCC1)Nc1ccccc1N1CCCCCC1 | -12.6 (active) |
| O=C1Nc2ccc(Br)cc2/C1=N/N=C/C1=C(N2CCOCC2)C(=C\c2ccccc2)/CC1 | inactive |
| Cc1cc(NC(=O)Nc2ccc(Cl)cc2)n(-c2ccccc2)n1 | -10.7 (active) |
